Test in all cases: protein-binding microarray (PBM); PBM: ~300 nM protein, 6 mM HEPES pH 7.8, 80 mM KCl, 0.5 mM EDTA, 0.5 mM EGTA, 6% glycerol, 35 ng/ul poly-dIdC, 1% milk, 1 h, room temperature; Ap Aiptasia and Nv Nematostella (sea anemones) / Co Capsaspora / Aq Amphimedon (sponge) / Dm Drosophila / Hu human; RHD is the Rel homology domain; high values mean tight binding
Holding throughout (conditions): dsDNA, one strand shown

Assay [1] has as its target T1, GST-Ap-NF-kB RHD (Exaiptasia pallida (Aiptasia), UniProt A0A913YAJ5 2-422).
T1 sequence: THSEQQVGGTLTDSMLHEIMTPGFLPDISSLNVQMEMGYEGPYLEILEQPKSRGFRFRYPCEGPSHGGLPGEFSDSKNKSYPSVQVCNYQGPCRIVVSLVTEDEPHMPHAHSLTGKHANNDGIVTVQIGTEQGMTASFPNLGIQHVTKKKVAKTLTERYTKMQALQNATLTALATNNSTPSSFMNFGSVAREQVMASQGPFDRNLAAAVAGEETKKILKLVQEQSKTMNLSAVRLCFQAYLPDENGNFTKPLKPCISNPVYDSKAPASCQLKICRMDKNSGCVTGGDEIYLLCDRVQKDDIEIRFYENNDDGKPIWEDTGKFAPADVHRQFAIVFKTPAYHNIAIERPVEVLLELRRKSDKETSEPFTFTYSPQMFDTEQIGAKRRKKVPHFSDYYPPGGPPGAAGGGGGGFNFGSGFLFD

Assay [2] has as its target T2, GST-Nv-NF-kB (Cys allele) (Nematostella vectensis, UniProt E5G601 2-411).
T2 sequence: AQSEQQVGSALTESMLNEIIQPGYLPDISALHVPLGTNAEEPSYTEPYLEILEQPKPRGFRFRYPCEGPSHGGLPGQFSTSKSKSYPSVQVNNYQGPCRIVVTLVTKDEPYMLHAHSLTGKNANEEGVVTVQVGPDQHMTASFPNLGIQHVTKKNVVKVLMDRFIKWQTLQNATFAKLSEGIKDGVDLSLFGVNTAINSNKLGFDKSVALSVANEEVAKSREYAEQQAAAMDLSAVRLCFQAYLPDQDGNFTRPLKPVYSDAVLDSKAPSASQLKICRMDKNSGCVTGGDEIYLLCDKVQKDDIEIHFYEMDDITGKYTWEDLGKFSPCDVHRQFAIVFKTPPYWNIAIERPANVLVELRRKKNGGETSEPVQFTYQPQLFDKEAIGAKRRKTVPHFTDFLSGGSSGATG

Assay [3] addresses T3, GST-Nv-NF-kB (Ser allele) (Nematostella vectensis, UniProt A7UNT2 2-411).
T3 sequence: T2 sequence with Q21R, C66S, S207N, E215Q, V217A, E225K, A268E, D399E

In assay [4] the target is T4, GST-Co-NF-kB (Capsaspora owczarzaki, UniProt F1ARL5 200-546).
T4 sequence: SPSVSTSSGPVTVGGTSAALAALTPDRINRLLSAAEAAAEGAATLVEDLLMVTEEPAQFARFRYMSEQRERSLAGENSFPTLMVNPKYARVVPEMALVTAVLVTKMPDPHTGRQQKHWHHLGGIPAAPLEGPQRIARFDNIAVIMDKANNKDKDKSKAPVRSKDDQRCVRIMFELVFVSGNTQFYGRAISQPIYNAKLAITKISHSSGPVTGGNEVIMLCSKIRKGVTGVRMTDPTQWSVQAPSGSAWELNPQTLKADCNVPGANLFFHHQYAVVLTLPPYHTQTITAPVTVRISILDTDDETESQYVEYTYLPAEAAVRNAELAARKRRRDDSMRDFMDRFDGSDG

The target in assay [5] is T5, GST-Dm-Relish (Drosophila melanogaster, UniProt Q94527 99-473).
T5 sequence: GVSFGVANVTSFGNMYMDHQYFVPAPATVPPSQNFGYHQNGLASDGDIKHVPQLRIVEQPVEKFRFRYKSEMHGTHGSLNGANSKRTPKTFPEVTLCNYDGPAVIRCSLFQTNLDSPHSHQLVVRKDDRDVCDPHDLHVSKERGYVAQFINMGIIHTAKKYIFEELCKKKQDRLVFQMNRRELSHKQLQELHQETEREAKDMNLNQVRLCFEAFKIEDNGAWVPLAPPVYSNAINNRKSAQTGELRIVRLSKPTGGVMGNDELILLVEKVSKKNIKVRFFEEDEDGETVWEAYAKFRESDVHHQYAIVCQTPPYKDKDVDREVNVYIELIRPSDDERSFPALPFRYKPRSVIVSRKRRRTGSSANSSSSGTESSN

The target of assay [6] is T6, GST-Aq-NF-kB (Amphimedon queenslandica, UniProt A9Y5G7 2-389).
T6 sequence: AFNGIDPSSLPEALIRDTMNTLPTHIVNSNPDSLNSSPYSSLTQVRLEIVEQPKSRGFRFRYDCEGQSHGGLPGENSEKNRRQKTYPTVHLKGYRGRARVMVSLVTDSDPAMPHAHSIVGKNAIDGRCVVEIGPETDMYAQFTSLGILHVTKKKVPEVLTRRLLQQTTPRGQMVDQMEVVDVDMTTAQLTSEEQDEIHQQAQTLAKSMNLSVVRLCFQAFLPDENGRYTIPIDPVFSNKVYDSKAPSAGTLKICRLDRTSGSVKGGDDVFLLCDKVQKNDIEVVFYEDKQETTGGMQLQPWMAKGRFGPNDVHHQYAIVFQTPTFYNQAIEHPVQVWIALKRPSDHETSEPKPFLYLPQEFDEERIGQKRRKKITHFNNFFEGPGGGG

For assay [7], the target named is GST-Hu-p50 (Homo sapiens, UniProt P19838 7-356).

Substitutions are numbered along the chain they refer to.

Chain of GST-Hu-p50 (P19838 7-356): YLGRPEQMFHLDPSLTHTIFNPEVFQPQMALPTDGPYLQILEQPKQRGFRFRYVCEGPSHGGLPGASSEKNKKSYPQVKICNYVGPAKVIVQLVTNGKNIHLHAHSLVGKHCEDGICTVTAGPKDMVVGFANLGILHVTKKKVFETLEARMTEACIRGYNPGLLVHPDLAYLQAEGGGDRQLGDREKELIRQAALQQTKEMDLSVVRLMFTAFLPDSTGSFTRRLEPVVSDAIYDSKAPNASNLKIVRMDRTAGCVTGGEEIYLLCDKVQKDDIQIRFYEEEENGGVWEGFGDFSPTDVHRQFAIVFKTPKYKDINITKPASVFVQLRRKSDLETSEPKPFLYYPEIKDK

On to “CCGATTAACATCACGGGAAAACCTGATGTTAATCGGGTCTTGATTCGCTTGACGCTGCTG”, for which the binding signal was 4.2 z-score in assay [1]; 4.49 z-score in assay [2]; 5.49 z-score in assay [3]; 5.1 z-score in assay [4]; 4.62 z-score in assay [5]; 5.78 z-score in assay [6]. For the same sequence, in assay [7], the binding signal is 3.46 z-score.

Take “CCGATTAACATCAGGGTATACCCTGATGTTAATCGGGTCTTGATTCGCTTGACGCTGCTG”: the binding signal is 4.43 z-score in assay [1]; 3.42 z-score in assay [2]; 2.44 z-score in assay [3]; 2.48 z-score in assay [4]; 4.16 z-score in assay [5]; 6.04 z-score in assay [6]. The same sequence returned a binding signal in assay [7] of 2.22 z-score.

Consider “CCGATTAACATCAGGGGAAATCATGATGTTAATCGGGTCTTGATTCGCTTGACGCTGCTG”, for which the binding signal in assay [1] came out at 7.92 z-score; in assay [2] it was 8.72 z-score; in assay [3], 11.1 z-score; in assay [4] it was 7.67 z-score; in assay [5] it was 5.47 z-score; in assay [6] it was 5.97 z-score. In assay [7], this sequence displayed a binding signal of 6.18 z-score.

Consider “CCGATTAACATCAGATTCCCCCATGATGTTAATCGGGTCTTGATTCGCTTGACGCTGCTG”, for which the binding signal came out at 8.01 z-score in assay [1]; 7.43 z-score in assay [2]; 8.63 z-score in assay [3]; 8.94 z-score in assay [4]; 5.21 z-score in assay [5]; 5.82 z-score in assay [6]. The binding signal in assay [7] was found to be 6.7 z-score.

As for “CCGATTAACATCAGGGGAACCCCTGATGTTAATCGGGTCTTGATTCGCTTGACGCTGCTG”, the binding signal in assay [1] came out at 12.5 z-score; in assay [2] it was 11.6 z-score; in assay [3], 11.2 z-score; in assay [4] it was 6.69 z-score; in assay [5], 10.5 z-score; in assay [6], 10.7 z-score. The sequence further gave a binding signal in assay [7] of 7.08 z-score.

For the sequence “CCGATTAACATCAAAAATCCCCCTGATGTTAATCGGGTCTTGATTCGCTTGACGCTGCTG”, the binding signal was determined as 11.1 z-score in assay [1]; 11.4 z-score in assay [2]; 12.8 z-score in assay [3]; 8.5 z-score in assay [4]; 10.1 z-score in assay [5]; 9.28 z-score in assay [6]. Further, in assay [7], the binding signal was found to be 8.05 z-score.

For the sequence “CCGATTAACATCAAAAAACTCCCTGATGTTAATCGGGTCTTGATTCGCTTGACGCTGCTG”, the binding signal in assay [1] was determined as 6.44 z-score; in assay [2], 8.22 z-score; in assay [3] it was 8.11 z-score; in assay [4], 3.38 z-score; in assay [5], 7.13 z-score; in assay [6], 7.46 z-score. Further, the binding signal in assay [7] was 5.69 z-score.

On to “CCGATTAACATCAGGAGCTCCCCTGATGTTAATCGGGTCTTGATTCGCTTGACGCTGCTG”, for which the binding signal in assay [1] came out at 4.8 z-score; in assay [2], 2.61 z-score; in assay [3], 1.84 z-score; in assay [4], 2.71 z-score; in assay [5], 1.84 z-score; in assay [6], 4.7 z-score. This sequence also had a binding signal in assay [7] of 2.1 z-score.

For the sequence “CCGATTAACATCACGGGGAATTATGATGTTAATCGGGTCTTGATTCGCTTGACGCTGCTG”, the binding signal in assay [1] amounted to 7.23 z-score; in assay [2] it was 8.96 z-score; in assay [3] it was 9.51 z-score; in assay [4] it was 8.2 z-score; in assay [5] it was 6.78 z-score; in assay [6], 6.42 z-score. The sequence further registered a binding signal in assay [7] of 6.24 z-score.

In the case of “CCGATTAACATCAAACTTCCCCGTGATGTTAATCGGGTCTTGATTCGCTTGACGCTGCTG”, the binding signal is 6.81 z-score in assay [1]; 8.41 z-score in assay [2]; 8.97 z-score in assay [3]; 8.65 z-score in assay [4]; 7.92 z-score in assay [5]; 7.04 z-score in assay [6]. The sequence further displayed a binding signal in assay [7] of 6.45 z-score.

Consider “CCGATTAACATCAAAAATCCCAGTGATGTTAATCGGGTCTTGATTCGCTTGACGCTGCTG”, for which the binding signal in assay [1] amounted to 3.43 z-score; in assay [2] it was 3.35 z-score; in assay [3] it was 2.65 z-score; in assay [4] it was 2.44 z-score; in assay [5], 7.35 z-score; in assay [6] it was 3.8 z-score. In addition, in assay [7], the binding signal came to 3.5 z-score.

Regarding “CCGATTAACATCAGGGAGATCCCTGATGTTAATCGGGTCTTGATTCGCTTGACGCTGCTG”, the binding signal in assay [1] stood at 7.41 z-score; in assay [2], 8.14 z-score; in assay [3], 4.37 z-score; in assay [4], 1.54 z-score; in assay [5] it was 7.36 z-score; in assay [6], 8.85 z-score. Moreover, the binding signal in assay [7] turned out to be 4.68 z-score.

For the origin of these results see article PMC5700166.
